# ANO1 activ: activates or potentiates the mouse TMEM16A chloride channel. Q8BHY3. HEK293 TMEM16A/YFP-H148Q/I152L, iodide quench fluorescence; stronger effect = lower value. B-score at 10 µM. actives 0.3% (n = 340,000). AID 623877;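 active = fluorescence-ratio B-score plate-corrected deviation score at least 3 library SD below zero, with starting fluorescence score within 5 deviations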;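 also: channel opened by trigger with iodide after compound preincubation; score built on the fluorescence ratio of max minus min over baseline; more negative score means more quench and so TMEM16A activation or potentiation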
# NTR1 agonist: activates human neurotensin receptor 1 | P30989 | NTR1-U2OS beta-arrestin-GFP spot imaging, agonist mode | activation, % at 20 µM | actives 0.17% (n = 330,000) | AID 493036;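 active = activation at or above 40% of the spot to cytoplasm intensity ratio, with at least 20 cells analyzed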
# Target sequence (P30989 whole entry, looked up): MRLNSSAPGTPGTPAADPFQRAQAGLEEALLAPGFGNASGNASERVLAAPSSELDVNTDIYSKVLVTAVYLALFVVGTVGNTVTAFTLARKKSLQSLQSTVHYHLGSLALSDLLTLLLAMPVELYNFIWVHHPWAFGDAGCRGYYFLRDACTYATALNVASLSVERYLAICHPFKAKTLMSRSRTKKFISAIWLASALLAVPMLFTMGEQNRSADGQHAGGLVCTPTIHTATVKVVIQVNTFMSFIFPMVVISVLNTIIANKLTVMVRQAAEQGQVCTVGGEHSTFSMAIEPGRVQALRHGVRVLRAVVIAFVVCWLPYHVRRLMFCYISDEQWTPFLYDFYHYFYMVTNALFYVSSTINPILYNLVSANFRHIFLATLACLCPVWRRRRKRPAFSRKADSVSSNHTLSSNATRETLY
# MEKK3 PB1 HTS: modulators (inhibitors or enhancers) of MEK5 binding to human MEKK3 PB1 domain | bead-based flow cytometry, Alexa488-MEK5 binding to MEKK3; actives lie on both sides; 0 = blocked by unlabeled MEK5, 100 = vehicle | binding response (% of control), % at 10 µM | actives 1.4% (n = 290,000);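 active = binding response more than 3 SD above or below the average of its plate-row segment, actives on both sides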;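 also: Alexa488 bead fluorescence after subtracting the streptavidin-only scavenger bead signal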
# MEKK2 mut-MEK5: signal of MEK5 binding to mutant human MEKK2 PB1 domain | percent response, % at 10 µM | bead flow cytometry, Alexa488-MEK5 binding to MEKK2 mutant | actives 0.35% (n = 290,000); in the data active = percent response above about 24%, passing the limit was not always enough
# TMEM16A inh: blocks the mouse calcium-activated chloride channel TMEM16A; Q8BHY3; HEK293 TMEM16A/YFP iodide influx fluorescence, ionomycin; normalized B-score (activity score, 25-100; higher = stronger inhibition) at 10 µM; actives 1.2% (n = 310,000);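 active = ratio plate-corrected score three or more library SD toward inhibition, starting fluorescence score within five deviations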;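 also: score derived from kinetic fluorescence span divided by baseline fluorescence per well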
# MEKK2wt PB1 HTS: raises or lowers MEK5 binding to wildtype human MEKK2 PB1 domain. actives 1.1% (n = 290,000). AID 1531. Q9Y2U5. binding response (% of control), % at 10 µM. bead flow cytometry, Alexa488-MEK5 binding to MEKK2 WT; actives lie on both sides; in the data active = binding response below about 67% or above about 130%
# MEKK2wt confirm: raises or lowers MEK5 binding to wildtype human MEKK2, retest; shares compounds with MEKK3 PB1 HTS; bead flow cytometry, Alexa488-MEK5 binding to MEKK2 WT; actives lie on both sides; binding response (% of control), % at 10 µM; actives 2.4% (n = 5,900); AID 1892; in the data active = binding response below about 16% or above about 210%; inactive = in between
# MEKK2mut-MEK5: signal of MEK5 binding to mutant human MEKK2, retest. bead flow cytometry, Alexa488-MEK5 binding to MEKK2 mutant. actives 2% (n = 5,900). shares compounds with MEKK3 PB1 HTS. percent response, % at 10 µM. AID 1893; in the data active = percent response mostly above about 71%, no sharp cut-off; inactive = mostly below about 38%;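 also: higher means compound restores mutant binding toward wildtype level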
# MEKK3 confirm: confirmation of inhibitors of MEK5 binding to human MEKK3; shares compounds with MEKK3 PB1 HTS; bead flow cytometry, Alexa488-MEK5 binding to MEKK3; stronger effect = lower value; binding response (% of control), % at 10 µM; actives 1.8% (n = 5,900); AID 1894;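 active = binding response below 72% of control, or above a set upper limit, though filed actives all read lower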
# Numbers stand for hits; 0 = inactive; - = no result shown; [ ] = another dose, or the depositor's remark. An excerpt weighted towards active compounds, which were near 3.4% of everything screened.
SMILES,ANO1 activ,NTR1 agonist,MEKK3 PB1 HTS,MEKK2 mut-MEK5,TMEM16A inh,MEKK2wt PB1 HTS,MEKK2wt confirm,MEKK2mut-MEK5,MEKK3 confirm
COCc1nnc(NC(=O)CCc2ccccc2)s1,0,0,2.0[inhibitor],0,0,2.0[inhibitor],0,0,0
COc1ccc(NC(C)=O)cc1NC(=O)C1CCCN1C(=O)c1cccs1 (centres undefined),0,0,-,-,-,-,-,-,-
O=C1NC(CCc2ccccc2)C(=O)N1CCOc1cccc(Br)c1 (centres undefined),0,0,0,0,0,0,-,-,-
CC(C)Cn1c(N)c(C(=O)COC(=O)c2ccc(F)cc2)c(=O)n(C)c1=O,0,0,0,0,0,0,-,-,-
CN(CC(=O)Nc1cc(Cl)cc(Cl)c1)Cc1cccs1,0,0,0,0,0,0,-,-,-
NNC(=O)Cn1nc(-c2ccccc2)c2ccccc2c1=O,0,0,2.0[inhibitor],0,0,3.0[inhibitor],0,0,0
CCOC(=O)C1=C(O)c2ccccc2C(=O)/C1=C\c1ccc(C)cc1,0,-,68[inhibitor],0,0,0,0,0,0
CCn1c(SCC(=O)O)nnc1-c1ccccc1OC,0,0,0,0,0,0,-,-,-
N#Cc1c2nc3ccccc3nc2n2cc(NC(=O)c3ccc(F)cc3)ccc12,0,-,56[inhibitor],0,-,-1.0[inhibitor],0,0,0
CCCSc1nnc(NC(=O)c2sc3nc(-c4cccs4)ccc3c2N)s1,0,0,0,0,0,0,-,-,-
CC(=O)N1CCN(c2ccc(NCc3ccc(C)cc3)cc2)CC1,-,0,0,0,0,0,-,-,-
CC(NC(=O)C(C)(C)C)c1nc2ccccc2n1C (centres undefined),0,0,0.0[inhibitor],0,0,0.0[inhibitor],0,0,0
O=C(CSc1nccn1-c1ccc(F)cc1)NCc1ccc2c(c1)OCO2,0,0,0,0,0,0,-,-,-
COc1ccc2nc(C)cc(C(=O)O)c2c1,0,0,0,0,0,0,-,-,-
COc1cc(NS(=O)(=O)c2ccc(NC(=S)NC(=O)C(C)(C)C)cc2)nc(OC)n1,0,0,38[inhibitor],0,0,0,0,0,0
CC(C)(C)NC(=O)CCN(/N=C/c1ccccc1)C1=NS(=O)(=O)c2ccccc21,0,0,0,0,0,0,-,-,-
C=CCNc1nc(-c2c(C)nc3sccn23)cs1,0,0,0,0,0,0,-,-,-
CCOC(=O)C1=C(CC)OC(N)=C(C#N)C1c1ccc(OC)c(C)c1OC (centres undefined),0,0,2.0[inhibitor],0,0,2.0[inhibitor],0,0,0
FC(F)(F)c1cc(N2CCN(Cc3ccccc3)CC2)c2ccccc2n1,0,0,75[inhibitor],0,0,0,0,0,0
O=C(COc1ccccc1)N=C1SC2CS(=O)(=O)CC2N1c1ccc(F)cc1 (centres undefined),0,0,0,0,0,0,-,-,-
Nn1c(-c2cccc([N+](=O)[O-])c2)nc2ccccc2c1=O,0,0,0,0,0,0,-,-,-
CC1(C)N=c2ccc([N+](=O)[O-])c(N)c2=[N+]1[O-],0,0,0,0,0,0,-,-,-
COc1ccc(-c2nc(-c3cccc(C)c3)nc(N3CCN(C)CC3)c2C#N)cc1,0,0,0,32,0,0,0,0,0
Fc1ccc(CSc2ncnc3scc(-c4ccccc4)c23)cc1,0,0,0,52.0,0,0,0,0,0
Cc1c(C(=O)C(=O)N2c3ccc(F)cc3CCC2C)c2ccccc2n1C (centres undefined),0,0,141,0,0,0,0,0,0
SMILES,ANO1 activ,NTR1 agonist,MEKK3 PB1 HTS,MEKK2 mut-MEK5,TMEM16A inh,MEKK2wt PB1 HTS,MEKK2wt confirm,MEKK2mut-MEK5,MEKK3 confirm
O=C(O)COc1ccccc1/C=N/NC(=O)CSc1nnc(SCc2ccc(Cl)cc2)s1,0,0,130,0,0,0,0,0,0
Cc1ccccc1C(=O)OC(C)CN1CCN(C)CC1 (centres undefined),0,0,0,0,0,0,-,-,-
NC(=O)c1ccc(-n2nnnc2SCC(=O)Nc2ccccc2)cc1,0,0,0,0,0,0,-,-,-
COc1cc(OC)c2c(-c3ccccc3)cc(=O)oc2c1C(CC(=O)N1CCOCC1)c1ccc2c(c1)OCO2 (centres undefined),0,0,0,0,0,144,0,0,0
COc1ccc(C(=O)C[n+]2ccc(N(C)C)cc2)cc1,0,0,135,0,0,0,0,0,0
Cc1ccc(NC(=O)COC(=O)[C@@H]2CC(O)CN2S(=O)(=O)c2ccc3c(c2)OCCO3)cc1 (some centres undefined),0,0,-,-,-,-,-,-,-
Fc1ccccc1NC(=S)N1CCN(Cc2ccccc2)CC1,0,0,139,0,0,0,0,0,0
Cc1ccc(C(=O)N2C(=S)C(c3ccc(F)cc3)=NC23CCN(C)CC3)cc1,0,0,0,0,0,151,0,0,0
COc1ccccc1-c1nnc(SCC(=O)O)n1-c1ccccc1,0,0,135.0,0,0,0,0,0,0
O=C(CCC(=O)Nc1ccc(F)cc1)N/N=C/c1ccccc1O,0,0,149,0,0,0,0,0,0
C#CCn1cc(C=C2C(=O)c3ccccc3C2=O)c2ccccc21,0,-,36.0[inhibitor],0,-,0,0,0,0
CCCCN(CC)C(=O)Cc1ccc(Br)cc1,0,0,128,0,0,0,0,0,0
CCN(CC)CCN(C(=O)c1ccc(C(=O)c2ccccc2)cc1)c1nc2cc3c(cc2s1)OCO3,0,0,0,31,0,157,0,0,0
CCCCCCCCCCCC1=C(O)C(=O)C=C(O)C1=O,0,-,0,0,0,0,-,-,-
CCc1ccc(NC(=O)C(C)n2nc(C)c([N+](=O)[O-])c2C)cc1 (centres undefined),0,0,68[inhibitor],0,0,0,0,0,0
O=S(=O)(c1cccc2nsnc12)N1CCN(c2ccc(F)cc2)CC1,0,0,72[inhibitor],0,0,0,0,0,0
CCOC(=O)CSc1c(-c2ccc(Cl)cc2)[nH]c2ccccc12,0,0,155,0,0,0,0,0,0

# Screening results deposited in PubChem BioAssay by several laboratories.
